Test results reported in ChEMBL document CHEMBL3988442, “University of Dundee, Small-Polar-MMV Screening Library” (2021).

Columns and labels:
[1] = molecular target: T1, Aspartate--tRNA(Asp/Asn) ligase (Mycobacterium tuberculosis (strain ATCC 25618 / H37Rv)) (UniProt P9WFW3); experiment: Assay for Asp RNA synthetase-1 from Mycobacterium tuberculosis; assay type: functional; set-up: scale not given: direction of the effect not stated beside the values; settings: 30 µM; also: in the data most compounds retested in dose-response had high values
T1 sequence (whole entry): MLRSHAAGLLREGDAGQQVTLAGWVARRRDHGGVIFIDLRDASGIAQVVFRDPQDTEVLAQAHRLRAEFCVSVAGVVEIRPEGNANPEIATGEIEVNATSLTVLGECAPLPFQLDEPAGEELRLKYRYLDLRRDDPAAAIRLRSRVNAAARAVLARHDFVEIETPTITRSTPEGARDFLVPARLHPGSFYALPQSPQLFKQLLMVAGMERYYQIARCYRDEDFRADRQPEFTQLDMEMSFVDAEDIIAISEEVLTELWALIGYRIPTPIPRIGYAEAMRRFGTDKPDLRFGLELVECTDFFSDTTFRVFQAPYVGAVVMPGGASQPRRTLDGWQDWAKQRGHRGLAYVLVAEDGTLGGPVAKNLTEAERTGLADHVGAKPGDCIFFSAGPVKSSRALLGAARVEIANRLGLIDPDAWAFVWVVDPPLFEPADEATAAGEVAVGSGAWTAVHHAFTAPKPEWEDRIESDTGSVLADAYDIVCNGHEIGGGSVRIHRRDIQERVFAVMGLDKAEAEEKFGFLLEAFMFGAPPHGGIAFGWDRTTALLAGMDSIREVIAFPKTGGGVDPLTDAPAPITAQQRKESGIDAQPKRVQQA

[2] = molecular target: Shiga toxin 2 (Escherichia coli O157:H7) (UniProt P09385+P09386); experiment: E. coli 0.157:H7 Shiga Toxin SOP - stx2 screening assay; assay type: functional; set-up: scale not given: direction of the effect not stated beside the values; settings: 30 µM

Row | SMILES | Percent Effect [1] | Percent Effect [2]
1 | CN(C)CC1(O)CCN(S(=O)(=O)c2ccc(F)c(F)c2)C1 (stereo unspecified) | -2.99% | 4.61%
2 | CO[C@@H]1CC[C@H]2[C@H]1OCCN2C(=O)c1ccc(C)o1 | 2.26% | -16.7%
3 | Cc1nc(C(=O)N2CCCC(n3cncn3)C2)cs1 (stereo unspecified) | -3.48% | 1.3%
